# Assay results as given in paper PMC7862700, “An all-to-all approach to the identification of sequence-specific readers for epigenetic DNA modifications on cytosine”.
# Columns and labels:
# Test in all cases: DAPPL (digital affinity profiling via proximity ligation, sequencing); 10 mM Tris-HCl pH 7.5, 50 mM NaCl, 1 mM DTT, 4% glycerol, room temperature, 30 min; GST-TFs on glutathione beads, 16-mer random dsDNA library, 0.1% formaldehyde crosslink after washing; high values mean tight binding
# FLI1 = biological target: T1, FLI1 (Homo sapiens, UniProt Q01543 1-452); settings: protein: recombinant; tags: N-terminal GST; dsDNA, one strand shown
# T1 sequence: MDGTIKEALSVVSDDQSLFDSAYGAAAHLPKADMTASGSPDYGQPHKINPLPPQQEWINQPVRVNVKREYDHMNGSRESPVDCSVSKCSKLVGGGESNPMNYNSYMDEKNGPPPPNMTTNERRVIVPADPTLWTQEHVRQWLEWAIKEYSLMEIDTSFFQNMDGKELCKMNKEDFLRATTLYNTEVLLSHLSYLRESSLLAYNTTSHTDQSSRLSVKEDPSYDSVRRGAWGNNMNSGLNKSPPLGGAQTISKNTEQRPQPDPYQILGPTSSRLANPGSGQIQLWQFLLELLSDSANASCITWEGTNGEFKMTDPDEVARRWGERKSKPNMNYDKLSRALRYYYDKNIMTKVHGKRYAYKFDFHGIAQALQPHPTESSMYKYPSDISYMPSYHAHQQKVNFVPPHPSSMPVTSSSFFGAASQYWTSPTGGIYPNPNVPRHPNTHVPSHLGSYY
# Outline: (§1)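 Pools of DNA-barcoded human transcription factors, expressed in yeast as GST fusions on glutathione beads and combined with a tag-only sample, were incubated with 200 nmole of a 16-mer random double-stranded DNA library. Incubation took 30 min at room temperature in Tris/NaCl/DTT/glycerol buffer and was followed by washing, 0.1% formaldehyde crosslinking, proximity ligation (BsaI/T4 ligase, 1 h, 37 °C), PCR amplification and sequencing on an Illumina NextSeq500. Binding signal is the ratio of a hexamer's read frequency for a factor to its frequency for the tag-only sample.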
# ELK1 = biological target: T2, ELK1 (Homo sapiens, UniProt P19419 1-428); settings: protein: recombinant; tags: N-terminal GST; dsDNA, one strand shown
# T2 sequence: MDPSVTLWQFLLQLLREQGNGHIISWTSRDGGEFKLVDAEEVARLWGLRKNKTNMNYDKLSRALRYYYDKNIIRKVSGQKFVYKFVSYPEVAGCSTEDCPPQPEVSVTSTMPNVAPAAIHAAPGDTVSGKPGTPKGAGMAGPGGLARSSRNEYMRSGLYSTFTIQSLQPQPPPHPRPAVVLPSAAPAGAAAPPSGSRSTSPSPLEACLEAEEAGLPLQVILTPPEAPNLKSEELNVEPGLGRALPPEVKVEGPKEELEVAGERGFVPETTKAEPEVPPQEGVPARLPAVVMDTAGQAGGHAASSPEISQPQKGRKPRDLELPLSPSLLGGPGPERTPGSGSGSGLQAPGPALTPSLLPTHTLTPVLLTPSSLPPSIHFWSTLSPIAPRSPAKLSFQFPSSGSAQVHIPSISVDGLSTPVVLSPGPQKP
# Outline: as §1
# GABPA = biological target: T3, GABPA (Homo sapiens, UniProt Q06546 1-454); settings: protein: recombinant; tags: N-terminal GST; dsDNA, one strand shown
# T3 sequence: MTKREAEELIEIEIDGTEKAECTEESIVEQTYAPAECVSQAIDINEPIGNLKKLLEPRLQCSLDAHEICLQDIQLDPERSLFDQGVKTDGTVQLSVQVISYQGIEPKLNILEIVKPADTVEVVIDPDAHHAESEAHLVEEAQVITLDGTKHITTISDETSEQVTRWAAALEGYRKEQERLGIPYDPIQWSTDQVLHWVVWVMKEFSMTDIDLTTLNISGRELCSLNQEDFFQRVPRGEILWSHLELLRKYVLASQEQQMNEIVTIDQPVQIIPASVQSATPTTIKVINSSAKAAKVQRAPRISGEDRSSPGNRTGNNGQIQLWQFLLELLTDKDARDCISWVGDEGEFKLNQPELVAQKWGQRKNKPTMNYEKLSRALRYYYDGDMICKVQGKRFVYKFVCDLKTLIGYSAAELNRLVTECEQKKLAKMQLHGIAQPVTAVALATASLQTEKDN
# Outline: as §1
# ERG = biological target: T4, ERG (Homo sapiens, UniProt P11308 1-479); settings: protein: recombinant; tags: N-terminal GST; dsDNA, one strand shown
# T4 sequence: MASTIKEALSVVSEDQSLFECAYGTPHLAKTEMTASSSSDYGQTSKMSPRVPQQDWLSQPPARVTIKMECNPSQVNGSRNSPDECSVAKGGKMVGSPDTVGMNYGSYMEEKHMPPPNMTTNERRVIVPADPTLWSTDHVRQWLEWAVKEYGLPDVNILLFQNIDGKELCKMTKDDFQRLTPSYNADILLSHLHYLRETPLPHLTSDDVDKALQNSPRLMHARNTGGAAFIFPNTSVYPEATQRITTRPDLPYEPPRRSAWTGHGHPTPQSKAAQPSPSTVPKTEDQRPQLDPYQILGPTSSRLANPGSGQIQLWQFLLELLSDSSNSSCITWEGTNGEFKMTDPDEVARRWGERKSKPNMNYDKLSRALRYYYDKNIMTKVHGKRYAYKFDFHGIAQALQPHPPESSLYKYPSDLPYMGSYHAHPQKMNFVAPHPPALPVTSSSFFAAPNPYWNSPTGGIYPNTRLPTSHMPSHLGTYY
# Outline: as §1
# ELF1 = ELF1 (Homo sapiens, UniProt P32519 1-619); settings: protein: recombinant; tags: N-terminal GST; dsDNA, one strand shown
# ELF1, sequence (P32519 whole entry): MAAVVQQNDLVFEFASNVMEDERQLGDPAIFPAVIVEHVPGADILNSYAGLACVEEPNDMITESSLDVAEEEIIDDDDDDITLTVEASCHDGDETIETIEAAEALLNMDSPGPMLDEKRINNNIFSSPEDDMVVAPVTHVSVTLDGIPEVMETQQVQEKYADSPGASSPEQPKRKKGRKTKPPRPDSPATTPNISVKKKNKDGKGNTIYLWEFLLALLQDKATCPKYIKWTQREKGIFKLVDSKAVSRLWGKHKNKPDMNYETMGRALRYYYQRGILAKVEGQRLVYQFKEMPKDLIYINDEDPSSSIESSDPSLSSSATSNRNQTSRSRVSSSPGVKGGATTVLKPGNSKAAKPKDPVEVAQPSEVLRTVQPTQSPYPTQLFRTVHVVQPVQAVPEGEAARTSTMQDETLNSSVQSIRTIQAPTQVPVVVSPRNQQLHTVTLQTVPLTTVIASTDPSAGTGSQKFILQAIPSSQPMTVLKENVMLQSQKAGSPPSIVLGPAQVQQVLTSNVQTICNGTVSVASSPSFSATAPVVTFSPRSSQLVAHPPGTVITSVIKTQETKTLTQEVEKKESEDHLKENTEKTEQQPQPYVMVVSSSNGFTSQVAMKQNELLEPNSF
# Outline: as §1
# EHF = biological target: T5, EHF (Homo sapiens, UniProt Q9NZC4 1-300); settings: protein: recombinant; tags: N-terminal GST; dsDNA, one strand shown
# T5 sequence: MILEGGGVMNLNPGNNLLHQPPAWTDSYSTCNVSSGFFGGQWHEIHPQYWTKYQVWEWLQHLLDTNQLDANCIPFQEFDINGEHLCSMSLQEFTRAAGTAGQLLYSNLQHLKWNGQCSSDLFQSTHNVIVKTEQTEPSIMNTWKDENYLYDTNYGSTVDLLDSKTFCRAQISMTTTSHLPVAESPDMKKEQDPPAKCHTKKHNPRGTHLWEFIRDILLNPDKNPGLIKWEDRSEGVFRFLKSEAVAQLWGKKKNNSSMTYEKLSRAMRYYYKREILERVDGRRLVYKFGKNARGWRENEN
# Outline: as §1
# SPI1 = SPI1 (Homo sapiens, UniProt P17947 1-270); settings: protein: recombinant; tags: N-terminal GST; dsDNA, one strand shown
# Outline: as §1
# SPIB = SPIB (Homo sapiens, UniProt Q01892 1-262); settings: protein: recombinant; tags: N-terminal GST; dsDNA, one strand shown
# SPIB, sequence (Q01892 whole entry): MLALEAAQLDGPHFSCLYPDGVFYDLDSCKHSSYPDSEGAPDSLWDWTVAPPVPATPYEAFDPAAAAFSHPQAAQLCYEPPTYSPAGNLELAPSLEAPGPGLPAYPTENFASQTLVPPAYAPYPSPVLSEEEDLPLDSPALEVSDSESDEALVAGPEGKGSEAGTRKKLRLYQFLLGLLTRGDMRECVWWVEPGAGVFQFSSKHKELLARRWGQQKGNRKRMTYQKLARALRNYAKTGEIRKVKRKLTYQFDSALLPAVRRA
# Outline: as §1
# ELK3 = biological target: T6, ELK3 (Homo sapiens, UniProt P41970 1-407); settings: protein: recombinant; tags: N-terminal GST; dsDNA, one strand shown
# T6 sequence: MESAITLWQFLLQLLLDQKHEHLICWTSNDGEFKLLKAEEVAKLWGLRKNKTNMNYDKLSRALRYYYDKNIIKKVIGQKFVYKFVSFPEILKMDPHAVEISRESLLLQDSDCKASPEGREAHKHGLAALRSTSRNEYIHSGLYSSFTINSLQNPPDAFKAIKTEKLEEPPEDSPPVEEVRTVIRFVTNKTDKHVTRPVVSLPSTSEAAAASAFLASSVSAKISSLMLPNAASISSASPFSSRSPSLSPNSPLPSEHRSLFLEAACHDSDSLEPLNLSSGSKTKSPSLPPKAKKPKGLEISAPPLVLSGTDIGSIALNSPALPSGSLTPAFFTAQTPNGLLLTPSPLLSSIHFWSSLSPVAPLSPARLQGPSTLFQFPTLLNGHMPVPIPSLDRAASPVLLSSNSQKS
# Outline: as §1
# FEV = biological target: T7, FEV (Homo sapiens, UniProt Q99581 1-238); settings: protein: recombinant; tags: N-terminal GST; dsDNA, one strand shown
# T7 sequence: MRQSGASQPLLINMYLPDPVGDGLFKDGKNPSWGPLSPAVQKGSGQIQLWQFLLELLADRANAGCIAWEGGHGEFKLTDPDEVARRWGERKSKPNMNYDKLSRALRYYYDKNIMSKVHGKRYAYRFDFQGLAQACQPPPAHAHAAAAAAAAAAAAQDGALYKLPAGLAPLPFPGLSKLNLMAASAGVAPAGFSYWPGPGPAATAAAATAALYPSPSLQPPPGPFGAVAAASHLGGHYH
# Outline: as §1
# ETV5 = ETV5 (Homo sapiens, UniProt P41161 1-510); settings: protein: recombinant; tags: N-terminal GST; dsDNA, one strand shown
# ETV5, sequence (P41161 whole entry): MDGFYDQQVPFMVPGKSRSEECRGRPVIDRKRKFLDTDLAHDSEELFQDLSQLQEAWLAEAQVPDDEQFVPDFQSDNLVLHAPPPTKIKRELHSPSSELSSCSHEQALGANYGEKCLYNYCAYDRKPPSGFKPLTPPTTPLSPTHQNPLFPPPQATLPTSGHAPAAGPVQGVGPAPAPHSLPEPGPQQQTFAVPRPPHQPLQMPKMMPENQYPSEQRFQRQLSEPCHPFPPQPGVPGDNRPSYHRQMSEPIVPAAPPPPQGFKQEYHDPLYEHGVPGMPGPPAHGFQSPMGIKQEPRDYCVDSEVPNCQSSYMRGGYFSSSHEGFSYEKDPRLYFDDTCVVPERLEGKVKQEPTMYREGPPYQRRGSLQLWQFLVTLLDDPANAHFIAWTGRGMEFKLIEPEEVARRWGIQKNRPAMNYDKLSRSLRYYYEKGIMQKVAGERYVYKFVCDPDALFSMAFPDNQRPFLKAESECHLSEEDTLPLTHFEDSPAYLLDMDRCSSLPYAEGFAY
# Outline: as §1
# HSF1 = HSF1 (Homo sapiens, UniProt Q00613 1-529); settings: protein: recombinant; tags: N-terminal GST; chain copies: 3; dsDNA, one strand shown
# HSF1, sequence (Q00613 whole entry): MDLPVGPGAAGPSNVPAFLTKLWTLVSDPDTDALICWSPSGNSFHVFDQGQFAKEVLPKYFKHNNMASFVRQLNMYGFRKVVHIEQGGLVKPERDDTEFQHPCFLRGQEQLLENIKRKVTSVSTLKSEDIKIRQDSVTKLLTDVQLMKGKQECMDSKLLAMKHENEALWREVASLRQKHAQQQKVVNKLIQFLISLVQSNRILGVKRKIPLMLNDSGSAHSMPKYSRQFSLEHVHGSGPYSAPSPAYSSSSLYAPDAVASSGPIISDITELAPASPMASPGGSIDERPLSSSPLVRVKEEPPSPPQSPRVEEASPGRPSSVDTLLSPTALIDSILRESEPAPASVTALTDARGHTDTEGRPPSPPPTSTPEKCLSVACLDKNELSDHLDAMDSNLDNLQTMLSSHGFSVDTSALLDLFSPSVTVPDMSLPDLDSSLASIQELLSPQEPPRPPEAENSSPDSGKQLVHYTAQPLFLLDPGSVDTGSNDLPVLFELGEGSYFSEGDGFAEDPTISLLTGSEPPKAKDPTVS
# Outline: as §1
# SPIC = biological target: T8, SPIC (Homo sapiens, UniProt Q8N5J4 1-248); settings: protein: recombinant; tags: N-terminal GST; dsDNA, one strand shown
# T8 sequence: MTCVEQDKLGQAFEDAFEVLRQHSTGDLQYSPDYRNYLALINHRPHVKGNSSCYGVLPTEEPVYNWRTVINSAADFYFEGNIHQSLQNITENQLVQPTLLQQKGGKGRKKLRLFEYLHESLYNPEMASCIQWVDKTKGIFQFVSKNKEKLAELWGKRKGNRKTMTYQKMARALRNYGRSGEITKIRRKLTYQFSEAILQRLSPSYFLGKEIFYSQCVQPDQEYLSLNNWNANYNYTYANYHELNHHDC
# Outline: as §1
# ELF4 = ELF4 (Homo sapiens, UniProt Q99607 1-663); settings: protein: recombinant; tags: N-terminal GST; dsDNA, one strand shown
# ELF4, sequence (Q99607 whole entry): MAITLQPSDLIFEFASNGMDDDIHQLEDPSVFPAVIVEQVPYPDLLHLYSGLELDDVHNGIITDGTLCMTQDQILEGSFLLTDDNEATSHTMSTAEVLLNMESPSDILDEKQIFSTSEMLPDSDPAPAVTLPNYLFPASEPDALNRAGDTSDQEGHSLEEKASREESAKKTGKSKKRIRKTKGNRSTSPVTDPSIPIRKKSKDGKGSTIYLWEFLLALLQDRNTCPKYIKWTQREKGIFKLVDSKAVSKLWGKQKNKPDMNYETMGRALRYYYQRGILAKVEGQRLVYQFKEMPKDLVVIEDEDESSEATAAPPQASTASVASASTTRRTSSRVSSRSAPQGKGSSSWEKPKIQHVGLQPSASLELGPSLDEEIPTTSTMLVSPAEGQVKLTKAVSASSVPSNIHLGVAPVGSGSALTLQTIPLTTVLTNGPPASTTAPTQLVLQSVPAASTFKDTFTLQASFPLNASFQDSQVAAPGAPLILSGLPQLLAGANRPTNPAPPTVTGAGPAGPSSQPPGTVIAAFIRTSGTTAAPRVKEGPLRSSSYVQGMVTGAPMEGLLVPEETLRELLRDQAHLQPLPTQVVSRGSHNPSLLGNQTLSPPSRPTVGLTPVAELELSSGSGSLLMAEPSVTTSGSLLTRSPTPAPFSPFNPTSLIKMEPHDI
# Outline: as §1
# ELK4 = biological target: T9, ELK4 (Homo sapiens, UniProt P28324-2 1-405); settings: protein: recombinant; tags: N-terminal GST; dsDNA, one strand shown
# T9 sequence: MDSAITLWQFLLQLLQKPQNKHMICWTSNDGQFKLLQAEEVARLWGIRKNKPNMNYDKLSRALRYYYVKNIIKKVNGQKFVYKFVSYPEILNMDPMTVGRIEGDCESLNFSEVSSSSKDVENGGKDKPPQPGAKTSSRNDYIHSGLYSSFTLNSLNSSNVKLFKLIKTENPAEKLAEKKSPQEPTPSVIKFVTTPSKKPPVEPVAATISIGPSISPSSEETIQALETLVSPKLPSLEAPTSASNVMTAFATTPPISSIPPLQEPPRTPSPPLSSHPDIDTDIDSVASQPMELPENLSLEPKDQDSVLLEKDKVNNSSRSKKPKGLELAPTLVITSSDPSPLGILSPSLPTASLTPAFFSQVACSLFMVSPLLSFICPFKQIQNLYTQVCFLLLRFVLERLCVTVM
# Outline: as §1
# ETV2 = biological target: T10, ETV2 (Homo sapiens, UniProt O00321 1-342); settings: protein: recombinant; tags: N-terminal GST; dsDNA, one strand shown
# T10 sequence: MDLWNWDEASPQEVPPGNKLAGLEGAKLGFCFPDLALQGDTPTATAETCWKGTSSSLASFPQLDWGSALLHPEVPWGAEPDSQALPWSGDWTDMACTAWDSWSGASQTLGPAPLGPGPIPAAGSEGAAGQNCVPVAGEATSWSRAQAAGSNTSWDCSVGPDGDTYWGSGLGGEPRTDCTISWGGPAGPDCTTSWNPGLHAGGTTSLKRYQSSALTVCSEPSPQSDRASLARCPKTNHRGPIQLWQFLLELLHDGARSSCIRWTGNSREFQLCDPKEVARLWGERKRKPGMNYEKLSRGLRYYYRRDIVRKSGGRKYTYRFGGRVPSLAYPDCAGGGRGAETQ
# Outline: as §1
# ELF3 = biological target: T11, ELF3 (Homo sapiens, UniProt P78545 1-371); settings: protein: recombinant; tags: N-terminal GST; dsDNA, one strand shown
# T11 sequence: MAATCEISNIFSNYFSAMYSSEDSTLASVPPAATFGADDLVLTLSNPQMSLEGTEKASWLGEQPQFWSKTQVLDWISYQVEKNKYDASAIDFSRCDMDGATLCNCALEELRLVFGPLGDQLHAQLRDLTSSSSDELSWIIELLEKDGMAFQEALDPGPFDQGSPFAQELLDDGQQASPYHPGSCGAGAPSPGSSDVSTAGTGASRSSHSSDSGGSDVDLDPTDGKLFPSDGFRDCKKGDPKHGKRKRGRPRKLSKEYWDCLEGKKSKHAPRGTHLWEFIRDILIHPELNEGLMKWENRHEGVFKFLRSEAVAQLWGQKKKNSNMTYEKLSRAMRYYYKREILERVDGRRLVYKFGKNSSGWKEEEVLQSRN
# Outline: as §1
# CRX = CRX (Homo sapiens, UniProt O43186 1-299); settings: protein: recombinant; tags: N-terminal GST; dsDNA, one strand shown
# CRX, sequence (O43186 whole entry): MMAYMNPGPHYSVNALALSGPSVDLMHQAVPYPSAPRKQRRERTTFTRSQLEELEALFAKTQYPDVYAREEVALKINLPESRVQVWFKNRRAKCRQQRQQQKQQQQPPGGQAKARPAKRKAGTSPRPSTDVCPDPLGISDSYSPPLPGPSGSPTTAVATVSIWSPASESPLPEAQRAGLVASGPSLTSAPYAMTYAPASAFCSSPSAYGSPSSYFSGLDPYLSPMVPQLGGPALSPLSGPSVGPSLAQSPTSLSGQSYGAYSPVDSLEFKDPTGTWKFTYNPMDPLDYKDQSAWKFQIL
# Outline: as §1
# ETV1 = ETV1 (Homo sapiens, UniProt P50549 1-477); settings: protein: recombinant; tags: N-terminal GST; dsDNA, one strand shown
# ETV1, sequence (P50549 whole entry): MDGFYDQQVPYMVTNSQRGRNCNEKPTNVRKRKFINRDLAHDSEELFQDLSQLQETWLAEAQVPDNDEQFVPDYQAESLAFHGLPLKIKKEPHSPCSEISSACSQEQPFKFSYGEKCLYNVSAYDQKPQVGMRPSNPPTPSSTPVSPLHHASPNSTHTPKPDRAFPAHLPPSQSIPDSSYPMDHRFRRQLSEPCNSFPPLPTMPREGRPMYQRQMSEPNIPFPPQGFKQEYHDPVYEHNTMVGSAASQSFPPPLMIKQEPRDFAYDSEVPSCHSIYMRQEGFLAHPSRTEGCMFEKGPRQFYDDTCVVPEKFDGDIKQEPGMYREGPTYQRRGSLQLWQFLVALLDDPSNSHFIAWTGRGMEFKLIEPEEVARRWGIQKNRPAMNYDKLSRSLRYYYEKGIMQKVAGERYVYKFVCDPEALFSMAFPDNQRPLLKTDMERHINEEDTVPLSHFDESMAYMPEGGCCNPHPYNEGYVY
# Outline: as §1
sequence,measurement,setting,value
TTTCCG,binding signal,FLI1,"3.86 fold enrichment (6-mer frequency, TF over GST control)"
same,binding signal,ELK1,"3.68 fold enrichment (6-mer frequency, TF over GST control)"
same,binding signal,GABPA,"3.28 fold enrichment (6-mer frequency, TF over GST control)"
same,binding signal,ERG,"4.93 fold enrichment (6-mer frequency, TF over GST control)"
same,binding signal,ELF1,"3.41 fold enrichment (6-mer frequency, TF over GST control)"
same,binding signal,EHF,"3.75 fold enrichment (6-mer frequency, TF over GST control)"
same,binding signal,SPI1,"3.47 fold enrichment (6-mer frequency, TF over GST control)"
same,binding signal,SPIB,"3.89 fold enrichment (6-mer frequency, TF over GST control)"
same,binding signal,ELK3,"4.01 fold enrichment (6-mer frequency, TF over GST control)"
same,binding signal,FEV,"5.31 fold enrichment (6-mer frequency, TF over GST control)"
same,binding signal,ETV5,"4.02 fold enrichment (6-mer frequency, TF over GST control)"
same,binding signal,HSF1,"1.48 fold enrichment (6-mer frequency, TF over GST control)"
same,binding signal,SPIC,"3.86 fold enrichment (6-mer frequency, TF over GST control)"
same,binding signal,ELF4,"3.35 fold enrichment (6-mer frequency, TF over GST control)"
same,binding signal,ELK4,"2.97 fold enrichment (6-mer frequency, TF over GST control)"
same,binding signal,ETV2,"3.65 fold enrichment (6-mer frequency, TF over GST control)"
same,binding signal,ELF3,"3.54 fold enrichment (6-mer frequency, TF over GST control)"
same,binding signal,CRX,"1.39 fold enrichment (6-mer frequency, TF over GST control)"
same,binding signal,ETV1,"3.76 fold enrichment (6-mer frequency, TF over GST control)"
